MmCpn inh = inhibitors of Methanococcus maripaludis chaperonin TRiC (MmCpn) | 330,000 tested, 0.031% active | Potency, µM (highest dose often 76.9 µM), hits mostly inhibitors | purified Mm-Cpn ATPase, ADP Transcreener TR-FRET | AID 504842; note: nearly all actives have a fitted effect of over 80% in size
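ATP (10 uM final) was added to archaeal chaperonin (25 nM final) after 10 min exposure to test compound at 37°C; after 30 min further incubation, ADP was detected by competitive TR-FRET.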
ASM inhibitor = inhibitors of human secretory acid sphingomyelinase; P17405; placental ASM, HMU-PC fluorogenic substrate, 60 min; Potency, µM (doses to about 57.5 µM), usual class: inhibitors; 340,000 tested, 0.006% active
Target sequence (P17405 47-631 limits assumed): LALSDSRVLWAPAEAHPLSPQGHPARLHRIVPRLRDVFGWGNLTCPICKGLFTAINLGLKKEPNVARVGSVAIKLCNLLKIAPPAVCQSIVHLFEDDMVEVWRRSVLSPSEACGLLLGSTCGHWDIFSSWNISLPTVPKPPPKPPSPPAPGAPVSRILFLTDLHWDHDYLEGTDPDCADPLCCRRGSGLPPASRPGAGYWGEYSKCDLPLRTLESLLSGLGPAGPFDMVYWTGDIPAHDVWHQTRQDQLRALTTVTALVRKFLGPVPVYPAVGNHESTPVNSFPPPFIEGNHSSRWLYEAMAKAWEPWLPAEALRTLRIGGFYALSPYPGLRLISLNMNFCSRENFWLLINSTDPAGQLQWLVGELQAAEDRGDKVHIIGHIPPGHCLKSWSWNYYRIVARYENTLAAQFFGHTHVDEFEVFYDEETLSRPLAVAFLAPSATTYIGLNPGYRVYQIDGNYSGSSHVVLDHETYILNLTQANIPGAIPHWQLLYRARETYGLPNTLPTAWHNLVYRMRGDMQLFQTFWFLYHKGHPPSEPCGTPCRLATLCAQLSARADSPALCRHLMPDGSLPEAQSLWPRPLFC
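HMU-PC0 cleavage (9 uM final) by human placental ASM, 60 min at 37 °C following 10 min compound exposure at RT; stopped at pH 10, fluorescence Ex 386/Em 447 nm.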
CCT chaperon mod = modulators of cytosolic chaperonin (CCT/TRiC) activity | purified chaperonin ATPase assay, HTRF ADP detection, 30 min | activity change, % (no concentration beside the values), hits read low | 360,000 tested, 0.3% active | AID 651819; in the data active = activity change below about -30%
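TRiC (40 or 20 nM final, by batch activity) in 30 mM Tris pH 7.4, 100 mM KCl, 5 mM MgCl2, 1 mM DTT was treated with compound at 76 uM single dose, then 10 uM ATP, 30 min at 37 °C. ADP was read by HTRF Transcreener.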
USP2a block = inhibitors of human ubiquitin-specific protease USP2a. O75604. Potency, µM (doses to about 38.3 µM), most hits filed as inhibitors. USP2 core, Ub-CHOP2 coupled fluorogenic reporter, 485/531. 330,000 tested, 0.01% active
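USP2 core (10nM final) preincubated 30min RT with compound in 20mM Tris-HCl pH 8.0, 2mM CaCl2, 2mM beta-mercaptoethanol, 0.05% CHAPS; 25nM Ub-CHOP2 plus 25nM reporter substrate added, fluorescence (Ex485/Em531) read after 60min.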
A number is an active result; – = inactive; ? = inconclusive; · = no result shown; [ ] = dose if it differs, or a comment. In the library only some 0.3% were active in any assay of this set; here they are far more common. Unless noted, calls come from the whole dose curve; as a rule, active = well fitted curve in the direction sought with a large enough effect; inconclusive = small, poorly fitted or top-dose-only effect, or another doubt; inactive = no such curve, though single readings can be large; an effect the other way counts as inactive or inconclusive.

SMILES | MmCpn inh | ASM inhibitor | CCT chaperon mod | USP2a block
CCS(=O)(=O)N1CCC(C(=O)Nc2cccc(F)c2)CC1 | – | – | -54 | –
CCn1ncc(Br)c1C(=O)Nc1ccccc1OC | – | – | -35.4 | –
Cc1cc(C)cc(NC(=O)Nc2ccc(NC(=O)c3ccccc3O)cc2)c1 | – | – | – | –
CCOc1ccccc1NC1c2ccccc2C(=O)N1c1cccnc1 (stereo unspecified) | – | – | – | –
CCOc1ccc(C(=O)OCc2nnc(-c3cccs3)o2)cc1OC | – | – | -72 | –
CCOC(=O)c1c(C2COc3ccccc3O2)csc1N (stereo unspecified) | – | ? | -40.6 | –
CCCN(CCC)CCNC(=O)C1CCN(S(=O)(=O)c2cccc3nsnc23)CC1 | – | – | – | –
Cc1cc(NC(=O)CS(=O)(=O)c2ccc(F)cc2)no1 | – | · | – | –
COc1ccc(C(=O)Nc2ccc(S(=O)(=O)Nc3onc(C)c3C)cc2)c(OC)c1 | – | – | -35.2 | –
CCOC(=O)c1ccc(N2C(=O)c3n[nH]c(C)c3C2c2ccco2)cc1 (stereo unspecified) | – | – | – | –
C=C(C)C(COc1c2occc2cc2ccc(=O)oc12)OC(C)(C)C(O)COc1c2occc2cc2ccc(=O)oc12 (stereo unspecified) | – | – | – | –
O=C(CSc1nc2ccccc2s1)CSc1nc2ccccc2s1 | – | – | – | –
CCC(C)c1ccc(NC(=S)N2CCN(C(=O)C3CCCO3)CC2)cc1 (stereo unspecified) | – | – | -74 | –
COc1ccc(OCC(=O)Nc2cc(OC)cc(OC)c2)cc1 | – | – | -46 | –
COc1ccc(NC(=O)CSc2nc3c(c(=O)n2-c2ccccc2)SCC3)c(OC)c1 | – | – | – | –
Cc1cc(C)n(Cc2ccc(C(=O)NN)o2)n1 | – | – | -50 | –
CC(=O)c1cccc(N(CC(=O)N2CCOCC2)S(C)(=O)=O)c1 | – | – | – | –
O=C(N/N=C/c1ccncc1)c1cccc(NC(=O)c2ccc(Cl)cc2)c1 | – | – | -35.9 | –
COC(=O)c1sc(-c2ccc(Cl)cc2)cc1N | – | – | -40 | –
CCOC(=O)Cc1csc(N/N=C/c2ccc(C(F)(F)F)cc2)n1 | – | – | – | –
CC(C)(C)CC(C)(C)NC(=S)N1CCN(Cc2ccc3c(c2)OCO3)CC1 | – | – | – | –
Cc1ccc(C)c(S(=O)(=O)N2CCC3(CC2)OCCO3)c1 | – | – | – | –
COCCCNCCOCCOc1ccc(C)cc1[N+](=O)[O-] | – | – | -40 | –
COc1cc(OC)c(C2CC(=O)N3CN(c4ccccc4C)CSC3=C2C#N)cc1OC (stereo unspecified) | – | · | · | –
CCOn1c(=O)c(=O)n(OCc2ccccc2)c2ccccc21 | – | – | – | –
SMILES | MmCpn inh | ASM inhibitor | CCT chaperon mod | USP2a block
O=C(C1CCCO1)N1CCN(C(=S)Nc2ccccc2C(F)(F)F)CC1 (stereo unspecified) | – | – | – | –
CCn1cc(/C=C(\NC(=O)c2ccc(OC)c(OC)c2)C(=O)NCCCN2CCOCC2)c2ccccc21 | – | – | -81 | –
O=C(Nc1ccc(F)c(F)c1)C1CCCN1S(=O)(=O)c1ccc(F)cc1 (stereo unspecified) | – | – | – | –
O=C(CSc1nc2ccccc2s1)c1cc2ccccc2o1 | · | – | -63 | ·
C#Cc1ccc(NC(=O)C2(C)CCN2C(=O)C/C=C/c2ccccc2)cc1 (stereo unspecified) | · | · | – | ·
COc1ccc(N2CCN(S(=O)(=O)CCNC(=O)CCCc3ccccc3)CC2)cc1 | – | – | – | –
Cc1ccc(C)c(S(=O)(=O)N2CCNCC2)c1 | – | – | -34 | –
Cc1cccc(C(P(=O)(c2ccccc2)c2ccccc2)P(=O)(c2ccccc2)c2ccccc2)n1 | – | – | – | –
COc1ccc(N(CC(=O)Nc2ccccc2Cl)S(=O)(=O)c2ccc(C)cc2)cc1OC | – | – | – | –
CCCn1nc(C(=O)NNC(=O)CCCOc2ccc(OC)cc2)c2ccccc2c1=O | – | – | -76 | –
COc1ccc(CNc2nc3ccccc3n2CCN2CCOCC2)cc1 | – | – | -45 | –
O=C(CCSc1ccccc1)NCc1cccnc1 | – | – | – | –
CCC(=O)Nc1c2c(nn1-c1ccccc1C)CSC2 | – | – | – | –
CC1(C)C(=O)N(OCc2ccccc2)C(C)(C)C(=O)N1OCc1ccccc1 | – | – | -31.9 | –
CCN1/C(=C/C=C/C=C/c2sc3ccccc3[n+]2CC)Sc2ccccc21 | 32µM | · | · | ?
O=C(OCc1nnc(-c2cccs2)o1)c1cccnc1Cl | – | – | – | –
CC(=O)c1ccc(NC(=O)CN2CCN(c3ccccc3)CC2)cc1 | – | – | -34 | –
CC1(C)C2CCC1(C)C(OC(=O)c1ccccc1C(=O)O)C2 (stereo unspecified) | – | – | – | –
Cc1ccc(S(=O)(=O)N2CC(O)CC2C(=O)Nc2ccc3c(c2)CCC3)cc1 (stereo unspecified) | – | – | – | –
Cc1cc(C(=O)NCc2cccnc2)no1 | – | – | -30.8 | –
COc1cc(N)c(Cl)cc1C(=O)OCC(=O)NCC1CCCCC1 | – | – | – | –
CCC(=O)Nc1c(C(=O)N2CCN(c3ccccn3)CC2)cnn1-c1ccc(C)cc1 | – | – | – | –
OC(CN1CCN(c2cccc(Cl)c2)CC1)C(c1ccccc1)c1ccccc1 (stereo unspecified) | – | – | -44 | –
CN(C)c1nc(SCC(=O)Nc2ccccc2)nc(N2CCOCC2)n1 | – | – | – | –
Cc1cc(NC(=O)CS(=O)(=O)c2ccc(Cl)cc2)no1 | – | – | -87 | –
SMILES | MmCpn inh | ASM inhibitor | CCT chaperon mod | USP2a block
CCN(CC)C(=O)CSc1nc2cc3c(cc2c(=O)n1Cc1ccco1)OCO3 | – | – | -33.7 | –
Cc1ccn2c(CNCCCn3cccn3)c(C(=O)N3CCCCCC3)nc2c1 | – | – | – | –
CC1(C)CC(c2csc(N)n2)CCO1 (stereo unspecified) | –[15.4 µM] | – | -39 | –
O=C(NCc1ccco1)c1cc(S(=O)(=O)N2CCOCC2)c(Cl)cc1Cl | – | – | -67 | –
COc1cc(S(=O)(=O)n2ccc(C)n2)ccc1Cl | – | – | -48 | –
Cc1noc(C)c1C(=O)Nc1ccccc1N1CCOCC1 | – | – | -30 | –
OC(COc1ccc2ccccc2c1Cl)CN1CCOCC1 (stereo unspecified) | ? | – | -31.8 | –
CC(C)C(NC(=O)c1ccccc1)C(=O)OCC(=O)N1CCCCC1 (stereo unspecified) | – | – | -40 | –
CCN(CC)CC(=O)Nc1c2c(nc3ccccc13)N(C)CC2 | – | – | – | –
CCOC(=O)C1/C(=N\O)CC(C)(O)C(C(=O)OCC)C1c1ccc(N(C)C)cc1 (stereo unspecified) | – | – | – | –
COc1ccc(-c2cn3c(C)c(C(=O)Nc4ccncc4)sc3n2)cc1 | 45µM | – | – | –
CCNC(=S)NNc1nncc2ccccc12 | – | – | – | –
COc1ccc(CNCc2ccncc2)cc1OC | – | – | -65 | –
COc1ccccc1-c1sc2ccccc2c1-c1ccc2c(c1)OCO2 | ? | – | – | –
CCOC(=O)C(=CNc1cccc(C)c1C)C(=O)OCC | – | – | -122 | –

Source: PubChem (National Center for Advancing Translational Sciences (NCATS))
